Data published in the supplement of paper PMC8728848.
This excerpt belongs to a sample that is enriched for the strongest signals.

How the values were obtained:
Experiment in all cases: glycan array binding signal (z-score within array); higher = stronger binding
Settings in all cases: glycan notation: IUPAC condensed, linker removed
[1] = target: Fuc(a1-2)Gal(b1-4)GlcNAc(b1-3)Gal(b1-4)GlcNAc
How it was run: (§1)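 The binding signal is a Z-score computed within each array. Data were drawn from 3228 arrays in the Consortium for Functional Glycomics database, restricted to those with a known protein sequence. Scores were averaged over arrays of the same protein sequence at different concentrations or buffers, and over linkers, and negative values can be taken as non-binding.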

[2] = target: Fuc(a1-2)Gal(b1-4)GlcNAc(b1-3)Gal(b1-4)GlcNAc(b1-2)Man(a1-3)[Fuc(a1-2)Gal(b1-4)GlcNAc(b1-3)Gal(b1-4)GlcNAc(b1-2)Man(a1-6)]Man(b1-4)GlcNAc(b1-4)GlcNAc
How it was run: as §1

[3] = target: Fuc(a1-2)Gal(b1-4)[Fuc(a1-3)]GlcNAc
How it was run: as §1

[4] = target: Fuc(a1-2)Gal(b1-4)[Fuc(a1-3)]GlcNAc(b1-2)Man(a1-3)[Fuc(a1-2)Gal(b1-4)[Fuc(a1-3)]GlcNAc(b1-2)Man(a1-6)]Man(b1-4)GlcNAc(b1-4)[Fuc(a1-6)]GlcNAc
How it was run: as §1

[5] = target: Fuc(a1-2)Gal(b1-4)[Fuc(a1-3)]GlcNAc(b1-2)[Fuc(a1-2)Gal(b1-4)[Fuc(a1-3)]GlcNAc(b1-4)]Man(a1-3)[Fuc(a1-2)Gal(b1-4)[Fuc(a1-3)]GlcNAc(b1-2)Man(a1-6)]Man(b1-4)GlcNAc(b1-4)GlcNAc
How it was run: as §1

[6] = target: Fuc(a1-2)Gal(b1-4)[Fuc(a1-3)]GlcNAc(b1-3)GalNAc
How it was run: as §1

[7] = target: Fuc(a1-2)Gal(b1-4)[Fuc(a1-3)]GlcNAc(b1-3)[Neu5Ac(a2-6)Gal(b1-4)GlcNAc(b1-6)]Gal(b1-4)Glc
How it was run: as §1

[8] = target: Fuc(a1-2)Gal6S(b1-4)Glc6S
How it was run: as §1

[9] = target: Fuc(a1-2)[Gal(a1-3)]Gal(b1-4)GlcNAc(b1-2)Man(a1-3)[Fuc(a1-2)[Gal(a1-3)]Gal(b1-4)GlcNAc(b1-2)Man(a1-6)]Man(b1-4)GlcNAc(b1-4)GlcNAc
How it was run: as §1

[10] = target: Fuc(a1-2)[Gal(a1-3)]Gal(b1-4)[Fuc(a1-3)]GlcNAc(b1-3)GalNAc
How it was run: as §1

[11] = target: Fuc(a1-2)[GalNAc(a1-3)]Gal(b1-3)GlcNAc
How it was run: as §1

[12] = target: Fuc(a1-2)[GalNAc(a1-3)]Gal(b1-3)GlcNAc(b1-2)Man(a1-3)[Fuc(a1-2)[GalNAc(a1-3)]Gal(b1-3)GlcNAc(b1-2)Man(a1-6)]Man(b1-4)GlcNAc(b1-4)[Fuc(a1-6)]GlcNAc
How it was run: as §1

[13] = target: Fuc(a1-2)[GalNAc(a1-3)]Gal(b1-4)GlcNAc(b1-3)Gal(b1-4)GlcNAc
How it was run: as §1

[14] = target: Fuc(a1-2)[GalNAc(a1-3)]Gal(b1-4)[Fuc(a1-3)]GlcNAc(b1-3)GalNAc
How it was run: as §1

[15] = target: Fuc(a1-3)[GalNAc(b1-4)]GlcNAc
How it was run: as §1

[16] = target: Gal(a1-3)Gal(b1-3)[Fuc(a1-4)]GlcNAc(b1-2)Man(a1-3)[Gal(a1-3)Gal(b1-3)[Fuc(a1-4)]GlcNAc(b1-2)Man(a1-6)]Man(b1-4)GlcNAc(b1-4)GlcNAc
How it was run: as §1

[17] = target: Gal(b1-3)Gal(b1-4)GlcNAc
How it was run: as §1

[18] = target: Gal(b1-3)GalNAc
How it was run: as §1

[19] = target: Gal(b1-3)GalNAc(a1-3)[Fuc(a1-2)]Gal(b1-4)Glc
How it was run: as §1

[20] = target: Gal(b1-3)GalNAc(a1-3)[Fuc(a1-2)]Gal(b1-4)GlcNAc
How it was run: as §1

[21] = target: Gal(b1-3)GalNAc(b1-3)Gal
How it was run: as §1

[22] = target: Gal(b1-3)GalNAc(b1-3)Gal(a1-4)Gal(b1-4)Glc
How it was run: as §1

[23] = target: Gal(b1-3)GalNAc(b1-4)Gal(b1-4)Glc
How it was run: as §1

[24] = target: Gal(b1-3)GalNAc(b1-4)[Neu5Ac(a2-3)]Gal(b1-4)Glc
How it was run: as §1

[25] = target: Gal(b1-3)GlcNAc
How it was run: as §1

[26] = target: Gal(b1-3)[Fuc(a1-4)]GlcNAc
How it was run: as §1

[27] = target: Gal(b1-3)[Neu5Ac(a2-6)]GalNAc
How it was run: as §1

[28] = target: Gal(b1-3)[Neu5Ac(b2-6)]GalNAc
How it was run: as §1

[29] = target: Gal(b1-4)GalNAc(b1-3)[Fuc(a1-2)]Gal(b1-4)GlcNAc
How it was run: as §1

[30] = target: Gal(b1-4)GlcNAc(b1-2)[Gal(b1-4)GlcNAc(b1-6)]Man(a1-6)[Gal(b1-4)GlcNAc(b1-2)Man(a1-3)]Man(b1-4)GlcNAc(b1-4)[Fuc(a1-6)]GlcNAc
How it was run: as §1

[31] = target: Gal(b1-4)GlcNAc(b1-3)Gal(b1-4)GlcNAc(b1-2)[Gal(b1-4)GlcNAc(b1-3)Gal(b1-4)GlcNAc(b1-6)]Man(a1-6)[Gal(b1-4)GlcNAc(b1-3)Gal(b1-4)GlcNAc(b1-2)Man(a1-3)]Man(b1-4)GlcNAc(b1-4)[Fuc(a1-6)]GlcNAc
How it was run: as §1

[32] = target: GalNAc(b1-3)GlcNAc
How it was run: as §1

[33] = target: GalNAc3S(b1-4)GlcNAc
How it was run: as §1

[34] = target: Glc(b1-4)Glc
How it was run: as §1

[35] = target: GlcNAc(a1-3)Gal(b1-4)GlcNAc
How it was run: as §1

[36] = target: GlcNAc(b1-2)[GlcNAc(b1-4)]Man(a1-3)[GlcNAc(b1-4)][GlcNAc(b1-2)[GlcNAc(b1-6)]Man(a1-6)]Man(b1-4)GlcNAc(b1-4)[Fuc(a1-6)]GlcNAc
How it was run: as §1

[37] = target: GlcNAc(b1-3)Gal(b1-4)GlcNAc(b1-3)Gal(b1-4)GlcNAc(b1-2)Man(a1-3)[GlcNAc(b1-3)Gal(b1-4)GlcNAc(b1-3)Gal(b1-4)GlcNAc(b1-2)Man(a1-6)]Man(b1-4)GlcNAc(b1-4)[Fuc(a1-6)]GlcNAc
How it was run: as §1

[38] = target: GlcNAc(b1-3)[GlcNAc(b1-6)]GalNAc
How it was run: as §1

[39] = target: Kdn(a2-6)Gal(b1-4)GlcNAc
How it was run: as §1

[40] = target: Man(a1-2)Man(a1-3)[Man(a1-6)]Man(a1-6)[Man(a1-2)Man(a1-3)]Man(b1-4)GlcNAc(b1-4)GlcNAc
How it was run: as §1

[41] = target: Man(a1-3)[Man(a1-6)]Man(a1-6)[Man(a1-3)]Man(b1-4)GlcNAc(b1-4)GlcNAc
How it was run: as §1

[42] = target: Neu5Ac(a2-3)Gal(b1-3)GalNAc6S
How it was run: as §1

[43] = target: Neu5Ac(a2-3)Gal(b1-3)GlcNAc(b1-4)Gal(b1-4)Glc
How it was run: as §1

[44] = target: Neu5Ac(a2-3)Gal(b1-3)GlcNAc(b1-6)GalNAc
How it was run: as §1

[45] = target: Neu5Ac(a2-3)Gal(b1-4)Glc
How it was run: as §1

[46] = target: Neu5Ac(a2-3)Gal(b1-4)GlcNAc(b1-2)[Neu5Ac(a2-3)Gal(b1-4)GlcNAc(b1-4)]Man(a1-3)[GlcNAc(b1-4)][Neu5Ac(a2-3)Gal(b1-4)GlcNAc(b1-4)Man(a1-6)]Man(b1-4)GlcNAc(b1-4)GlcNAc
How it was run: as §1

[47] = target: Neu5Ac(a2-3)Gal(b1-4)GlcNAc(b1-3)Gal
How it was run: as §1

[48] = target: Neu5Ac(a2-3)Gal(b1-4)GlcNAc(b1-3)Gal(b1-4)GlcNAc(b1-3)Gal(b1-4)GlcNAc
How it was run: as §1

[49] = target: Neu5Ac(a2-3)GalNAc
How it was run: as §1

[50] = target: Neu5Ac(a2-6)Gal(b1-4)GlcNAc(b1-2)Man(a1-3)[Gal(b1-4)GlcNAc(b1-2)Man(a1-6)]Man(b1-4)GlcNAc(b1-4)GlcNAc
How it was run: as §1

[51] = target: Neu5Ac(a2-6)GalNAc(b1-4)GlcNAc6S
How it was run: as §1

[52] = target: Neu5Ac(a2-8)Neu5Ac(a2-3)[Gal(b1-3)GalNAc(b1-4)]Gal(b1-4)Glc
How it was run: as §1

[53] = target: Neu5Ac(a2-8)Neu5Ac(a2-8)Neu5Ac
How it was run: as §1

[54] = target: Neu5Gc(a2-6)GalNAc
How it was run: as §1

B1: Epa3 (Candida glabrata), Q6VBI8_CANGB (protein)
chain: MGSSHHHHHHSSGLVPRGSHMNDLGFSLFEKRELSSQNPFGYPIGCSPQDVAIIPGLTMELYSYPIVSGTPPNCYDASYVDPEYPRTGYLKRKMVGKSTGVTGNLNYKYSVEKACMVKYGNLPAGYNYNEPLTVSNFTMILYGYFKAQTTGLHTFFVNADDLLYINFGAGNAFDCCKREDSKTKLGEYVAYDIWHVDSSKNKVSLFLEKDLYYPIRMFFNNIGKDSSLDLSFSVNGATDQISDFSGYLYSVPDQPDTCPAHIGYDTTCR
glycan array binding signal (z-score) [1]: -0.314
glycan array binding signal (z-score) [2]: 0.01
glycan array binding signal (z-score) [3]: -0.32
glycan array binding signal (z-score) [4]: 0.042
glycan array binding signal (z-score) [5]: 0.047
glycan array binding signal (z-score) [6]: 0.718
glycan array binding signal (z-score) [7]: -0.262
glycan array binding signal (z-score) [8]: 0.004
glycan array binding signal (z-score) [9]: -0.263
glycan array binding signal (z-score) [10]: 0.123
glycan array binding signal (z-score) [11]: -0.201
glycan array binding signal (z-score) [12]: -0.205
glycan array binding signal (z-score) [13]: -0.246
glycan array binding signal (z-score) [14]: 2.94
glycan array binding signal (z-score) [15]: 0.843
glycan array binding signal (z-score) [16]: -0.23
glycan array binding signal (z-score) [17]: 3.61
glycan array binding signal (z-score) [18]: 2.99
glycan array binding signal (z-score) [19]: 3.57
glycan array binding signal (z-score) [20]: 3.87
glycan array binding signal (z-score) [21]: 8.62
glycan array binding signal (z-score) [22]: 3.07
glycan array binding signal (z-score) [23]: 17
glycan array binding signal (z-score) [24]: 2.86
glycan array binding signal (z-score) [25]: -0.202
glycan array binding signal (z-score) [26]: -0.142
glycan array binding signal (z-score) [27]: 4.98
glycan array binding signal (z-score) [28]: 0.622
glycan array binding signal (z-score) [29]: -0.192
glycan array binding signal (z-score) [30]: -0.134
glycan array binding signal (z-score) [31]: 0.064
glycan array binding signal (z-score) [32]: -0.122
glycan array binding signal (z-score) [33]: -0.277
glycan array binding signal (z-score) [34]: -0.201
glycan array binding signal (z-score) [35]: -0.2
glycan array binding signal (z-score) [36]: -0.314
glycan array binding signal (z-score) [37]: 0.201
glycan array binding signal (z-score) [38]: -0.176
glycan array binding signal (z-score) [39]: -0.334
glycan array binding signal (z-score) [40]: -0.175
glycan array binding signal (z-score) [41]: -0.086
glycan array binding signal (z-score) [42]: -0.264
glycan array binding signal (z-score) [43]: 0.022
glycan array binding signal (z-score) [44]: -0.336
glycan array binding signal (z-score) [45]: -0.174
glycan array binding signal (z-score) [46]: -0.312
glycan array binding signal (z-score) [47]: -0.282
glycan array binding signal (z-score) [48]: -0.435
glycan array binding signal (z-score) [49]: -0.308
glycan array binding signal (z-score) [50]: -0.331
glycan array binding signal (z-score) [51]: -0.236
glycan array binding signal (z-score) [52]: 2.2
glycan array binding signal (z-score) [53]: -0.342
glycan array binding signal (z-score) [54]: -0.066
